Reference: PubChem BioAssay
“And” between values parts separate entries of the source, which are not always exact repeats. Equal values may be shown once. Results filed as inconclusive are left out. The source made the active and inactive calls.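 How the source made its calls, unless noted: active means normalized viability below 100% at a tested concentration; inactive means the rest.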

How the values were obtained:
[1] = viability loss in pontine glioma line – cell-based, SU-DIPG-XVII, MIPE5.0, CellTiter-Glo, qHTS, dose response (AID 1347060; cut-off not given, nearly all actives have AC50 up to about 26 µM;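 on AC50: cells exposed to compound for 48 hours before viability readout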); conditions: CellTiter-Glo ATP luminescence
[2] = viability loss in pontine glioma line – cell-based, SU-DIPG-XIII, MIPE4.0, CellTiter-Glo, qHTS, dose response (AID 1347061; cut-off not given, nearly all actives have AC50 up to about 37 µM;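 further: cells exposed to compound for 48 hours before readout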); conditions: CellTiter-Glo ATP luminescence
[3] = viability loss in pontine glioma line – cell-based, JHH-DIPG-1, MIPE4.0, CellTiter-Glo, qHTS, dose response (AID 1347062; cut-off not given, nearly all actives have AC50 up to about 27 µM;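 on AC50: cells exposed to compound for two days before readout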); conditions: JHH-DIPG-1 viability, CellTiter-Glo ATP luminescence
[4] = viability loss in pontine glioma line – cell-based, SU-DIPG-IV, MIPE4.0, CellTiter-Glo, qHTS, dose response (AID 1347063; cut-off not given, nearly all actives have AC50 up to about 30 µM;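 further: compound exposure lasted 48 hours before the viability readout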); conditions: CellTiter-Glo ATP luminescence
[5] = viability loss in pontine glioma line – cell-based, SU-DIPG-XIII, MIPE5.0, CellTiter-Glo, qHTS, dose response (AID 1347064; cut-off not given, nearly all actives have AC50 up to about 23 µM;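 on AC50: cells exposed to compound for 48 hours before the viability read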); conditions: CellTiter-Glo ATP luminescence
[6] = viability loss in pontine glioma line – cell-based, SU-DIPG-XXV, MIPE5.0, CellTiter-Glo, qHTS, dose response (AID 1347065; cut-off not given, nearly all actives have AC50 up to about 26 µM;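 further: cells exposed to compound for 48 hours before ATP readout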); conditions: CellTiter-Glo ATP luminescence
[7] = JHH-DIPG-1 glioma cell viability, MIPE5.0 library, CellTiter-Glo luminescence, qHTS (AID 1347067; cut-off not given, nearly all actives have AC50 up to about 26 µM;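 further: cells exposed to compound for 48 hours before readout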); conditions: JHH-DIPG-1 glioma viability, CellTiter-Glo ATP luminescence
[8] = viability loss with induced miR-34 in A549 – imaging, A549 dox-inducible miR-34, nuclei and caspase counts, primary screen (AID 1347080;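 active means compounds whose cell count with miR-34 switched on is under 0.7 times the count with it off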); conditions: A549 miR-34 inducible, Hoechst nuclei count, 48 h
[9] = MELAS cybrid and Rieske KO viability enhancers – cell-based, MELAS cybrids, Rieske KO mouse fibroblasts, CellTiter-Glo, primary screen (AID 1508586;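 active means mean z-score across replicates of 1.96 or higher in either the MELAS or the Rieske mutant cell line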;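 further: z relative to plate mean and SD of compound and empty wells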); conditions: low glucose
[10] = drug combination growth inhibition, ovarian cancer – cell-based, oncology-focused library, rucaparib conditional, profiling panel (AID 1508598); conditions: patient-derived ovarian cancer cells, CellTiter-Glo viability, 144 h, stronger effect = lower value
[11] = growth inhibition of DIPG cells – cell-based, MIPE4.0 library, CellTiter-Glo luminescence, qHTS (AID 1347066; cut-off not given, nearly all actives have AC50 up to about 30 µM;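 further: cells exposed to compound for 48 hours before readout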); conditions: SU-DIPG-VI viability, CellTiter-Glo ATP luminescence
[12] = compounds altering HSF1 focus formation in cells – imaging, Selleck Cancer Library (AID 1347162; in the data active means plate-normalised HSF1 focus index below about 0.46); conditions: human cells, HSF1 nuclear foci imaging, at 10 µM; SSMD: measured here: HSF1 foci SSMD mean; cell count: measured here: cell number; plate-normalised HSF1 focus index: stronger effect = lower value
[13] = growth inhibition of DIPG cells – cell-based, MIPE5.0 library, qHTS (AID 1347068; cut-off not given, nearly all actives have IC50 up to about 30 µM;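 on IC50: cells exposed to compound for 48 hours before viability readout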); conditions: SU-DIPG-XXV viability
[14] = growth inhibition, single agent or in combination, cell-based, chromothripsis tumors, cisplatin or BGB combos (AID 1671449; in the data active means inhibition above about 80%;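 further: cells exposed for 96 hours; 0% = vehicle DMSO and 100% = killing by high DMSO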); conditions: LFS_MB_P medulloblastoma cells
[15] = growth inhibition, single agent and combos, cell-based, chromothripsis tumors, cisplatin or BGB combos (AID 1671450; in the data active means inhibition above about 80%;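 further: cells exposed to compound for four days; 0% = vehicle DMSO and 100% = cell killing by high DMSO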); conditions: HDN33 neuroblastoma cells, stronger effect = higher value
[16] = growth inhibition, single agents and combos, ICB984, cell-based, cisplatin or BGB combos, synergistic combos for chromothripsis tumors (AID 1671451; call rule not given here;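 further: cells exposed for 96 hours before readout; 0% = vehicle DMSO and 100% = killing by high DMSO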); conditions: ICB984 medulloblastoma cells, drug combinations, stronger effect = higher value
[17] = stronger effect = lower value, cell number ratio, induced over uninduced
[18] = measured here: relative caspase fold change +Dox/-Dox
[19] = measured here: total cells with miR-34 induction, stronger effect = lower value
[20] = measured here: total cells without miR-34 induction
[21] = at 0.000305 µM, OCI-C5x cells, with rucaparib 10 µM, 100% = cells with rucaparib alone
[22] = at 0.000305 µM, OCI-C5x cells, without rucaparib
[23] = at 0.000305 µM, OCI-P5x cells, with rucaparib 20 µM, 100% = cells with rucaparib alone
[24] = at 0.000305 µM, OCI-P5x cells, without rucaparib
[25] = at 0.00122 µM, OCI-C5x cells, with rucaparib 10 µM, 100% = cells with rucaparib alone
[26] = at 0.00122 µM, OCI-C5x cells, without rucaparib
[27] = at 0.00122 µM, OCI-P5x cells, with rucaparib 20 µM, 100% = cells with rucaparib alone
[28] = at 0.00122 µM, OCI-P5x cells, without rucaparib
[29] = at 0.00488 µM, OCI-C5x cells, with rucaparib 10 µM, 100% = cells with rucaparib alone
[30] = at 0.00488 µM, OCI-C5x cells, without rucaparib
[31] = at 0.00488 µM, OCI-P5x cells, with rucaparib 20 µM, 100% = cells with rucaparib alone
[32] = at 0.00488 µM, OCI-P5x cells, without rucaparib
[33] = at 0.0195 µM, OCI-C5x cells, with rucaparib 10 µM, 100% = cells with rucaparib alone
[34] = at 0.0195 µM, OCI-C5x cells, without rucaparib
[35] = at 0.0195 µM, OCI-P5x cells, with rucaparib 20 µM, 100% = cells with rucaparib alone
[36] = at 0.0195 µM, OCI-P5x cells, without rucaparib
[37] = at 0.0781 µM, OCI-C5x cells, with rucaparib 10 µM, 100% = cells with rucaparib alone
[38] = at 0.0781 µM, OCI-C5x cells, without rucaparib
[39] = at 0.0781 µM, OCI-P5x cells, with rucaparib 20 µM, 100% = cells with rucaparib alone
[40] = at 0.0781 µM, OCI-P5x cells, without rucaparib
[41] = at 0.313 µM, OCI-C5x cells, with rucaparib 10 µM, 100% = cells with rucaparib alone
[42] = at 0.313 µM, OCI-C5x cells, without rucaparib
[43] = at 0.313 µM, OCI-P5x cells, with rucaparib 20 µM, 100% = cells with rucaparib alone
[44] = at 0.313 µM, OCI-P5x cells, without rucaparib
[45] = at 1.25 µM, OCI-C5x cells, with rucaparib 10 µM, 100% = cells with rucaparib alone
[46] = at 1.25 µM, OCI-C5x cells, without rucaparib
[47] = at 1.25 µM, OCI-P5x cells, with rucaparib 20 µM, 100% = cells with rucaparib alone
[48] = at 1.25 µM, OCI-P5x cells, without rucaparib
[49] = at 5 µM, OCI-C5x cells, with rucaparib 10 µM, 100% = cells with rucaparib alone
[50] = at 5 µM, OCI-C5x cells, without rucaparib
[51] = at 5 µM, OCI-P5x cells, with rucaparib 20 µM, 100% = cells with rucaparib alone
[52] = at 5 µM, OCI-P5x cells, without rucaparib

Cn1cc(CNCC2CCN(c3ncc(C(=O)NO)cn3)CC2)c2ccccc21
-2.7: z-score ([9]; Rieske KO mouse fibroblast survival, CellTiter-Glo 72 h)
0.734: fold change [8, 18]
984: cell count [8, 19]
inactive: fold change [8, 17] 0.846 | z-score ([9]; MELAS cybrid survival, CellTiter-Glo 48 h, stronger effect = higher value) -0.103 | viability [10, 21] 126% | viability [10, 22] 118% | viability [10, 25] 125% | viability [10, 26] 133% | viability [10, 27] 104% | viability [10, 29] 116% | viability [10, 30] 138%
1160: cell count [8, 20]
active: AC50 [1] 417 nM | AC50 [2] 2640 nM | AC50 [3] 332 nM | AC50 [4] 418 nM | AC50 [5] 209 nM | AC50 [6] 132 nM | AC50 [7] 209 nM | viability [10, 23] 95.4% | viability [10, 24] 92.2% | viability [10, 28] 95.8% | viability [10, 31] 76.6% | viability [10, 32] 85.4% | viability [10, 33] 96.2% | viability [10, 34] 99.7% | viability [10, 35] 32.6% | viability [10, 36] 51.7% | viability [10, 37] 7.04% | viability [10, 38] 7.55% | viability [10, 39] 3.73% | viability [10, 40] 9.01% | viability [10, 41] 5.05% | viability [10, 42] 5.83% | viability [10, 43] 1.63% | viability [10, 44] 1.83% | viability [10, 45] 3.87% | viability [10, 46] 5.39% | viability [10, 47] 1.03% | viability [10, 48] 0.724% | viability [10, 49] 4.54% | viability [10, 50] 5.34% | viability [10, 51] 1.24% | viability [10, 52] 1.13%

Cc1cncc2cccc(S(=O)(=O)N3CCCN(C(=O)CN)C[C@@H]3C)c12
active: AC50 [4] 372 nM
inactive: outcome [1] | outcome [2] | outcome [3] | outcome [5] | outcome [11] | outcome [7]

CC(/C=C/C(=O)NO)=C\[C@@H](C)C(=O)c1ccc(N(C)C)cc1
active: AC50 [1] 332 nM | AC50 [2] 7430 nM | AC50 [3] 1480 nM | AC50 [4] 590 nM | AC50 [5] 209 nM | AC50 [6] 372 nM | AC50 [7] 525 nM | viability [10, 22] 91.4% | viability [10, 23] 77.4% | viability [10, 24] 83.4% | viability [10, 27] 82.5% | viability [10, 28] 83.5% | viability [10, 31] 75.8% | viability [10, 32] 89.8% | viability [10, 35] 81.7% | viability [10, 36] 76.1% | viability [10, 37] 42.3% | viability [10, 38] 17.8% | viability [10, 39] 50.3% | viability [10, 40] 51.8% | viability [10, 41] 8.25% | viability [10, 42] 6.7% | viability [10, 43] 13% | viability [10, 44] 12.1% | viability [10, 45] 4.57% | viability [10, 46] 4.64% | viability [10, 47] 2.76% | viability [10, 48] 2.28% | viability [10, 49] 5% | viability [10, 50] 4.88% | viability [10, 51] 0.994% | viability [10, 52] 1.21%
-1.78: SSMD [12]
7010: cell count [12]
1.51 and 0.994: fold change [8, 18]
926 and 1160: cell count [8, 19]
952 and 1150: cell count [8, 20]
inactive: fold change [8, 17] 0.973 and 1 | plate-normalised HSF1 focus index [12] 0.921 | viability [10, 21] 111% | viability [10, 25] 117% | viability [10, 26] 102% | viability [10, 29] 107% | viability [10, 30] 105% | viability [10, 33] 115% | viability [10, 34] 109%

N[C@@]1(C(=O)O)CS(=O)(=O)[C@H]2[C@H](C(=O)O)[C@H]21
inactive: outcome [1] | outcome [2] | outcome [3] | outcome [4] | outcome [5] | outcome [11] | outcome [7] | outcome [13]

O=C1NC(=O)/C(=C\c2ccc(-c3ccc(F)cc3)o2)S1
inactive: outcome [1] | outcome [2] | outcome [3] | outcome [4] | outcome [5] | outcome [11] | outcome [13]

CCCCc1nc2cc(/C=C/C(=O)NO)ccc2n1CCN(CC)CC
-1.52: SSMD [12]
7.49%: inhibition ([16]; BGB IC20 combo, at 0.005 µM)
75.4%: inhibition ([14]; measured here: combination with BGB IC40, at 0.005 µM)
-13.5%: inhibition ([14]; measured here: combination with BGB IC20, at 0.005 µM)
-8.13%: inhibition ([16]; BGB IC40 combo, at 0.005 µM)
99.8%: inhibition ([15]; single agent, at 5 µM)
7710: cell count [12]
57.9%: inhibition ([15]; measured here: with BGB IC20 combination, at 0.5 µM)
-26%: inhibition ([14]; measured here: combination with cisplatin, at 0.5 µM, stronger effect = higher value)
104%: inhibition ([14]; measured here: combination with cisplatin, at 5 µM, stronger effect = higher value)
71.1%: inhibition ([15]; measured here: with cisplatin IC20 combination, at 0.5 µM)
inactive: plate-normalised HSF1 focus index [12] 0.904 | viability [10, 21] 109% | viability [10, 22] 111% | viability [10, 25] 115% | viability [10, 26] 116% | viability [10, 28] 104% | viability [10, 29] 117% | viability [10, 30] 117% | viability [10, 32] 107% | viability [10, 33] 110% | viability [10, 34] 117% | viability [10, 36] 104% | viability [10, 38] 123% | inhibition ([14]; at 0.5 µM, stronger effect = higher value) -27.6% | inhibition ([15]; at 0.5 µM) 64.3% | inhibition ([16]; at 0.5 µM) -30.3%
99.5%: inhibition ([15]; BGB combo, at 5 µM)
-21.7%: inhibition ([14]; measured here: combination with BGB IC40, at 0.05 µM)
active: AC50 [1] 1660 nM | AC50 [2] 14800 nM | AC50 [3] 296 nM | AC50 [4] 14.8 nM | AC50 [5] 1320 nM | AC50 [6] 332 nM | AC50 [7] 1050 nM | IC50 [13] 13200 nM | viability [10, 23] 93.3% | viability [10, 24] 99.3% | viability [10, 27] 98.6% | viability [10, 31] 95.5% | viability [10, 35] 93.4% | viability [10, 37] 96.7% | viability [10, 39] 88.6% | viability [10, 40] 95.7% | viability [10, 41] 92.4% | viability [10, 42] 91.7% | viability [10, 43] 68.3% | viability [10, 44] 76.5% | viability [10, 45] 28.3% | viability [10, 46] 21.2% | viability [10, 47] 26.6% | viability [10, 48] 43.4% | viability [10, 49] 4.57% | viability [10, 50] 5.34% | viability [10, 51] 1.32% | viability [10, 52] 2.31%
99.9%: inhibition ([15]; cisplatin combo, at 5 µM)
90.2%: inhibition ([16]; BGB IC40 combo, at 0.05 µM) | inhibition ([16]; cisplatin combo, at 0.05 µM)
